Results published in PubChem BioAssay AID881 (National Center for Advancing Translational Sciences (NCATS), 2007).
The whole screen tested about 110,000 compounds, of which about 610 (0.55%) were called active. About 3% were inconclusive and are not listed. The sample holds actives, similar compounds and a random draw of the others, so the mix is not that of the screen. Calls follow the shape of the dose curve; as a rule, active = well fitted inhibition curve with a large enough effect; inconclusive = small, poorly fitted or top-dose-only effect; inactive = no such curve, though single readings can be large or run the other way.

target: Polyunsaturated fatty acid lipoxygenase ALOX15B (Homo sapiens) (UniProt O15296); experiment: qHTS Assay for Inhibitors of 15-hLO-2 (15-human lipoxygenase 2); conditions: purified 15hLO-2, xylenol orange hydroperoxide absorbance; series mostly up to 57.1 µM; activity change, negative = inhibition: at the top concentration; also: nearly all actives have a fitted effect of over 60% in size
How it was run: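 Purified human 15hLO-2 (50 nM final) preincubated with compounds 15 min at room temperature in 25 mM Hepes pH 7.5, 0.01% Triton X-100, then 45 uM arachidonic acid added for 90 min; hydroperoxide detected via ferrous/xylenol orange, 573/405 nm absorbance ratio.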
% is scaled to controls: 0 for no effect and ±100 for the full control effect; potency is read from the fitted curve at half-maximal effect.

Sequence of Polyunsaturated fatty acid lipoxygenase ALOX15B (Homo sapiens) (O15296 whole entry, looked up): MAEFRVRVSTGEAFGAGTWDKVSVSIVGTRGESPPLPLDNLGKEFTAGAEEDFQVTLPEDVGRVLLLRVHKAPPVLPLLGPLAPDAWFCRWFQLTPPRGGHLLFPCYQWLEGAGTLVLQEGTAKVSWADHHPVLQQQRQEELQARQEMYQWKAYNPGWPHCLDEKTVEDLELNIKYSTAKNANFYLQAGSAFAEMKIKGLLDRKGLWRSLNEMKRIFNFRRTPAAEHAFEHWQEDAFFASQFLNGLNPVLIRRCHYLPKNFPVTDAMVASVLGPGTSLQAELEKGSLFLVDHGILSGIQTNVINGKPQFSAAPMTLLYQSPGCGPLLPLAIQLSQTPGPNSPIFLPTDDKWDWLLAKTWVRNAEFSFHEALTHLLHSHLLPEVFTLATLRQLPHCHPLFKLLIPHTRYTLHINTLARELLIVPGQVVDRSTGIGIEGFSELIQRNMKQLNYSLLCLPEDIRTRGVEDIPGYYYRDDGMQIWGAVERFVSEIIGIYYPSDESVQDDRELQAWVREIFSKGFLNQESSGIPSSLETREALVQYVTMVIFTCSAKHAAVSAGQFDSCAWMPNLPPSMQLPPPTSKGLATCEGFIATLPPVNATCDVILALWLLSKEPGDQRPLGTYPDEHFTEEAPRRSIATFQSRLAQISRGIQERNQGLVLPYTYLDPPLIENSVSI

Activity change, negative = inhibition, inactive:
CCOC(=O)c1cnc(SC)nc1Sc1ccc(Cl)cc1Cl 6.61%
O=c1[nH]c(-c2ccccc2)c(-c2ccccc2)[nH]1 -8.38%
O=C(O)CCC(=O)O 15.2% [at 0.0915 µM]
O=[N+]([O-])c1cccc(-c2nnc3c4ccccc4c4ccccc4n23)c1 -21.4%
CCOC(=O)Cn1c(-c2cccnc2Cl)nc2ccccc21 2.59%
COCc1cc(=O)[nH]c2cc(NC(=O)C(F)(F)F)c(C)cc12 -0.389%
CCCCCCSc1nsc(N)n1 -0.41%
CCN1CCN(C(=O)/C=C\C(=O)O)CC1 4%
Cc1cccc(-n2ncc(C#N)c2-n2cccc2)c1 -4.9%
CCCn1c(C(Cc2ccccc2)NC(=O)COC)nc2ccccc21 (stereo not given) 0.671%
CCC(C)N1C(=O)S/C(=C/c2ccc(Sc3nc4ccccc4[nH]3)o2)C1=O (stereo not given) 42.9%
COC(=O)C1C(=O)NCC1c1ccc(OC)cc1 (stereo not given) 1.92%
COc1cc(OC)c2c(-c3cccc(-c4cccc(N)c4)c3)cc(=O)oc2c1 3.54% [at 0.0915 µM]
CC1(C)O[C@@H]2C[C@@H]3[C@H]4C[C@@H](F)C5=CC(=O)C=C[C@]5(C)[C@@]4(F)[C@@H](O)C[C@]3(C)[C@]2(C(=O)CO)O1 -10.6% [at 0.0915 µM]
CCCNC(=O)NCc1ccc(N2CCCC2=O)cc1 -2.71%
COc1cccc2c1OCC(C(=O)NCc1ccc(Cl)cc1Cl)=C2 10.8%
COc1ccc(C(=O)NNC(=O)c2cnccn2)cc1[N+](=O)[O-] -1.79%
CC(=O)c1cccc(NC(=O)C2CCCN2S(=O)(=O)c2cccc3nsnc23)c1 (stereo not given) 2.82%
COc1cnc(SCc2ccc(Cl)c(Cl)c2)nc1Cl 13.5%
COc1ccc(Nc2ncnc3ccc(OC)cc23)cc1 12% [at 0.0915 µM]
Cc1cc2cc(CNC(=O)c3cccs3)ccc2[nH]1 -4.32%
C#C[C@]1(O)CC[C@H]2[C@@H]3CCC4=CC(=O)CC[C@@H]4[C@H]3CC[C@@]21CC -11.5% [at 0.0915 µM]
O=C(NCc1ccco1)C1CCCN(S(=O)(=O)c2ccccc2)C1 (stereo not given) -2.62%
O=C(NCc1ccco1)C1(c2ccc(Cl)cc2)CCCC1 -3.03%
C(=N/N1CCN(c2ccccc2)CC1)/c1cccs1 -1.53%
CC(=O)CC(c1ccccc1)C1C(=O)Oc2ccccc2C1=O (stereo not given) 12.2% [at 0.0915 µM]
COc1ccc(Nc2nc(=O)[nH]nc2C)cc1 -3.1%
CCc1ccc(C(=O)CSc2nnc(C)c(=O)[nH]2)cc1 2.83%
COc1ccc(C2CC(=O)Oc3ccc(C(C)(C)C)cc32)cc1 (stereo not given) -11.2% [at 0.0915 µM]

Potency, active:
Oc1cc2c(cc1O)CN(C(=S)NCCc1ccc(Cl)cc1)CCC2 12.6 µM
